Measurements: the supplement of paper PMC11732987, “Enantioselective OTUD7B fragment discovery through chemoproteomics screening and high-throughput optimisation” (Communications Chemistry, 2025)

How the values were obtained:
Experiment in all cases: log2 ratio of Biotin-Ahx-Ub-VS probe labelling (fragment/DMSO); higher = less target engagement (more negative = stronger competition), active = hit call of the paper (q ≤ 0.05, log2 ratio ≤ -1)
Details in all cases: compound concentration: 200 uM; treatment time: 3 h
USP34 = USP34 (UniProt Q70CQ2)
USP34, sequence (Q70CQ2 whole entry, the tested form may be a part): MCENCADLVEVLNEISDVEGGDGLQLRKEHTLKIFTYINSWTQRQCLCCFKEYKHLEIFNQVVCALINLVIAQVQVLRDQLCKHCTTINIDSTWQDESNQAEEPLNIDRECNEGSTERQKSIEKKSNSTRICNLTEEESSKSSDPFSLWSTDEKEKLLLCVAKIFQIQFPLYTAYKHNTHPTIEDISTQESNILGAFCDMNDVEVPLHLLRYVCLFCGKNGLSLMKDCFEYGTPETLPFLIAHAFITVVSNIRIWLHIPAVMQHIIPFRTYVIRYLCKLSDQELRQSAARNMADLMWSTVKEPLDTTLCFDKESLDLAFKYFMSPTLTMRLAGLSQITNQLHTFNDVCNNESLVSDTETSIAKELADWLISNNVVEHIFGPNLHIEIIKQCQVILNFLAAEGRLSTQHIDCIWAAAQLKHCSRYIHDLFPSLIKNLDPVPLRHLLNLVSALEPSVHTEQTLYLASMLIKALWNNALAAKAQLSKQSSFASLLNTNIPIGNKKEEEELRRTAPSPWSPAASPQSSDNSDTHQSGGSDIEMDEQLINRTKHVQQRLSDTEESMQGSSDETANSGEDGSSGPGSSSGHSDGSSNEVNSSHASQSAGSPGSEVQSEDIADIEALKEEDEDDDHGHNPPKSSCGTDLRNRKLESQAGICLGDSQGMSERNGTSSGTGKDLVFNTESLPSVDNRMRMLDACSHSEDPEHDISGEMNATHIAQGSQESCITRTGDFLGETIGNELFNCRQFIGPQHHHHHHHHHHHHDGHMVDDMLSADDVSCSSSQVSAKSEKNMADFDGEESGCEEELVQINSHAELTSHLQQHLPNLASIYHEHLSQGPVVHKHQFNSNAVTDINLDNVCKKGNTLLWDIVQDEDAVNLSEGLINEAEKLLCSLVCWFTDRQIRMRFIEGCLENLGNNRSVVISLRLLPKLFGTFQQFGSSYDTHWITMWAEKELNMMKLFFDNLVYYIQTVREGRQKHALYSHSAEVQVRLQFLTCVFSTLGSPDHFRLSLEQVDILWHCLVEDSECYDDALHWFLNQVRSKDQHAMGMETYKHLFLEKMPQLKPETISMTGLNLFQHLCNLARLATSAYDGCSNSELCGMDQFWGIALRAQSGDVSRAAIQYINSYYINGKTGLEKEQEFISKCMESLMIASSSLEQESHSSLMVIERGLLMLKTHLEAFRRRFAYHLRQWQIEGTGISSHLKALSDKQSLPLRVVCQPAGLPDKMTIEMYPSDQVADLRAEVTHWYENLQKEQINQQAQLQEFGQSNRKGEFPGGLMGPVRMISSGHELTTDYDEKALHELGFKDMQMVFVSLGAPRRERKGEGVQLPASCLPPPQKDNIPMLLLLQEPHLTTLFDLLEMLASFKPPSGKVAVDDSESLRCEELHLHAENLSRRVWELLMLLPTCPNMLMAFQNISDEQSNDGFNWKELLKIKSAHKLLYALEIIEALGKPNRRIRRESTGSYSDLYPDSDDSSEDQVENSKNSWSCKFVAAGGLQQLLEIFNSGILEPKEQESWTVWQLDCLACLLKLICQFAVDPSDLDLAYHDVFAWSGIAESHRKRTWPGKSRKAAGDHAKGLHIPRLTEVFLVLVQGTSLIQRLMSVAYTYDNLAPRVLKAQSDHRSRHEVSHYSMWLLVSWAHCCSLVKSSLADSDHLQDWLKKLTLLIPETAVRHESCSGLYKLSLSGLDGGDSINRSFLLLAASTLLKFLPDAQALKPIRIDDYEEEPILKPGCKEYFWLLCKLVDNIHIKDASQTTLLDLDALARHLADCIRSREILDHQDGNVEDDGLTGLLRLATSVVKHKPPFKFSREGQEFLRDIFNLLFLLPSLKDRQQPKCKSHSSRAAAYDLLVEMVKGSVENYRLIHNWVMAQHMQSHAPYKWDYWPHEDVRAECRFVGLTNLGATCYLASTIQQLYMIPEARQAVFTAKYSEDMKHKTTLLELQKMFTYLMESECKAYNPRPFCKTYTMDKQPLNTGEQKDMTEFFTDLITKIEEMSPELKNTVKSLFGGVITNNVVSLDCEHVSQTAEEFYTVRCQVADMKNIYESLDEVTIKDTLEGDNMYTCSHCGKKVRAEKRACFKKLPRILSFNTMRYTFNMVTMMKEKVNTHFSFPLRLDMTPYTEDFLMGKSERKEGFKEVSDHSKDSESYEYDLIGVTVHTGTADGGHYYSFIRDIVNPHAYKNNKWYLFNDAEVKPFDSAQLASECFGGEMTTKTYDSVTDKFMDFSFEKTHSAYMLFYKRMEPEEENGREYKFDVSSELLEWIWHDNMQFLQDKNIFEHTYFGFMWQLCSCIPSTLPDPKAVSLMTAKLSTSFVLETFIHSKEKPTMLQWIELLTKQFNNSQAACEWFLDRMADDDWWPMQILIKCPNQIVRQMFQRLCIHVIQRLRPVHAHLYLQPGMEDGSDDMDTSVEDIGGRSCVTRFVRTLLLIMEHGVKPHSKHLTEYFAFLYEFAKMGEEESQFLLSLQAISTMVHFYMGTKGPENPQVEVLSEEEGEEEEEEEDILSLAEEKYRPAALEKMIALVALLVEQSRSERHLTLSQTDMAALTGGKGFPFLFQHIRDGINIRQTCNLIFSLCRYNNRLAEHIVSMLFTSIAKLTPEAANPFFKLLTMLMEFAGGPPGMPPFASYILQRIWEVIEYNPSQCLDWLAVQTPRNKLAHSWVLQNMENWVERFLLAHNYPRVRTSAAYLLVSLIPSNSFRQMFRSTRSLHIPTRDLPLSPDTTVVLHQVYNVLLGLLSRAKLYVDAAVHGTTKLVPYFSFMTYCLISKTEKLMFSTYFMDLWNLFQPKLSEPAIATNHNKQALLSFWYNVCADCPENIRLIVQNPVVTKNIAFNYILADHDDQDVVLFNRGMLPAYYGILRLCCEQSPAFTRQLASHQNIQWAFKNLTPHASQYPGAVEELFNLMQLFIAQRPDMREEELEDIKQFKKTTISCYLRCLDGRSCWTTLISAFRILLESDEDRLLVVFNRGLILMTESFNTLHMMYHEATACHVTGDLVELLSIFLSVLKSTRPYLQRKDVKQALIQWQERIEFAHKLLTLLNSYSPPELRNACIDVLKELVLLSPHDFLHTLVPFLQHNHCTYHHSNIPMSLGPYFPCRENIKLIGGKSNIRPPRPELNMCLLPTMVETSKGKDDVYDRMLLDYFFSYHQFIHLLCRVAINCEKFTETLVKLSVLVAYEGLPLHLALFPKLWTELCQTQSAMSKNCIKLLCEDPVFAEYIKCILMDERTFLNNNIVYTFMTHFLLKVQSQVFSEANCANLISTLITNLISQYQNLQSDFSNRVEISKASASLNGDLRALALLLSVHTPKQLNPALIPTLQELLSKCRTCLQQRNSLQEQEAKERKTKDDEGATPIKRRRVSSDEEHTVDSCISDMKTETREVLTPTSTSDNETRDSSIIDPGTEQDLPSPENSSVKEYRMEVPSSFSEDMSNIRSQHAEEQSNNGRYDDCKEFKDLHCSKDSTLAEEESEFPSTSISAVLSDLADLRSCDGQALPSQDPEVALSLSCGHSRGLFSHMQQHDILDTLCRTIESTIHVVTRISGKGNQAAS
In short: (§1)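 HEK293T lysate in Tris/CHAPS/IGEPAL buffer with protease inhibitors (495 µg per sample) was given fragment at 200 µM or vehicle for 3 h, in triplicate. It then received Biotin-Ahx-Ub-VS at 0.5 µM final for 1 h. Labelled DUBs were NeutrAvidin-enriched, digested with LysC and trypsin, and run by diaPASEF LC-MS/MS. Values are average log2 fragment/vehicle ratios by unpaired t-test on global-median-normalised Spectronaut quantities of proteins with ≥2 unique peptides.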

USP36 = molecular target: T1, USP36 (UniProt Q9P275)
T1 sequence (whole entry): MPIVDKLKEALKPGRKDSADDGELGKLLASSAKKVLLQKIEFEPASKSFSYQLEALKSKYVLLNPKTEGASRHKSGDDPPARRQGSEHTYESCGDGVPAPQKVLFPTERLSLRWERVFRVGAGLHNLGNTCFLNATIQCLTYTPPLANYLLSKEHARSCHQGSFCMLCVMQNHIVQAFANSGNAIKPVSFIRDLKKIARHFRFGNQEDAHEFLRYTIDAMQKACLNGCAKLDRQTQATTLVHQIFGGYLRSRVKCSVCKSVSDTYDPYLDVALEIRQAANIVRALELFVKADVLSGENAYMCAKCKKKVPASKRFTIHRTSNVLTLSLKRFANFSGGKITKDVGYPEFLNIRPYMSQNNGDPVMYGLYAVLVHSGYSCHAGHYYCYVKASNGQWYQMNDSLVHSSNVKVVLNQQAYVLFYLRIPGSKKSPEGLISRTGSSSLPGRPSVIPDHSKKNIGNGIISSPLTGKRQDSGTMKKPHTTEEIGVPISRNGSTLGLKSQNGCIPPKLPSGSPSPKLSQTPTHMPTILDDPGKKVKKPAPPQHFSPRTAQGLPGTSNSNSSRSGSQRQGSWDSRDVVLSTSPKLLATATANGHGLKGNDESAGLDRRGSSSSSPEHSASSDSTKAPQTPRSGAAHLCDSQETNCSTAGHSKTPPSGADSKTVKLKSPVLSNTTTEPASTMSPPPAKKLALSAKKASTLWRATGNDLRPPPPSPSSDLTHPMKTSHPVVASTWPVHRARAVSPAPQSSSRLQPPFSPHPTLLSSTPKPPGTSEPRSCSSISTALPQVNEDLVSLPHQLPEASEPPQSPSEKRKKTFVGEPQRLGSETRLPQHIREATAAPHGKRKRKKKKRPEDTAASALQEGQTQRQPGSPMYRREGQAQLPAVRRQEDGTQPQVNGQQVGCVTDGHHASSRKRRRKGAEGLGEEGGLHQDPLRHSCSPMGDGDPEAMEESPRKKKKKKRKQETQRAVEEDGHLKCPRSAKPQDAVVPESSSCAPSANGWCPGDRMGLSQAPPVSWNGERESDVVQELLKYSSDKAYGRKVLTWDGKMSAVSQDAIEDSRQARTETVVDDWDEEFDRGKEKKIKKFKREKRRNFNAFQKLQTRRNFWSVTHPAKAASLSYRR
In short: as §1

USP38 = molecular target: T2, USP38 (UniProt Q8NB14)
T2 sequence (whole entry): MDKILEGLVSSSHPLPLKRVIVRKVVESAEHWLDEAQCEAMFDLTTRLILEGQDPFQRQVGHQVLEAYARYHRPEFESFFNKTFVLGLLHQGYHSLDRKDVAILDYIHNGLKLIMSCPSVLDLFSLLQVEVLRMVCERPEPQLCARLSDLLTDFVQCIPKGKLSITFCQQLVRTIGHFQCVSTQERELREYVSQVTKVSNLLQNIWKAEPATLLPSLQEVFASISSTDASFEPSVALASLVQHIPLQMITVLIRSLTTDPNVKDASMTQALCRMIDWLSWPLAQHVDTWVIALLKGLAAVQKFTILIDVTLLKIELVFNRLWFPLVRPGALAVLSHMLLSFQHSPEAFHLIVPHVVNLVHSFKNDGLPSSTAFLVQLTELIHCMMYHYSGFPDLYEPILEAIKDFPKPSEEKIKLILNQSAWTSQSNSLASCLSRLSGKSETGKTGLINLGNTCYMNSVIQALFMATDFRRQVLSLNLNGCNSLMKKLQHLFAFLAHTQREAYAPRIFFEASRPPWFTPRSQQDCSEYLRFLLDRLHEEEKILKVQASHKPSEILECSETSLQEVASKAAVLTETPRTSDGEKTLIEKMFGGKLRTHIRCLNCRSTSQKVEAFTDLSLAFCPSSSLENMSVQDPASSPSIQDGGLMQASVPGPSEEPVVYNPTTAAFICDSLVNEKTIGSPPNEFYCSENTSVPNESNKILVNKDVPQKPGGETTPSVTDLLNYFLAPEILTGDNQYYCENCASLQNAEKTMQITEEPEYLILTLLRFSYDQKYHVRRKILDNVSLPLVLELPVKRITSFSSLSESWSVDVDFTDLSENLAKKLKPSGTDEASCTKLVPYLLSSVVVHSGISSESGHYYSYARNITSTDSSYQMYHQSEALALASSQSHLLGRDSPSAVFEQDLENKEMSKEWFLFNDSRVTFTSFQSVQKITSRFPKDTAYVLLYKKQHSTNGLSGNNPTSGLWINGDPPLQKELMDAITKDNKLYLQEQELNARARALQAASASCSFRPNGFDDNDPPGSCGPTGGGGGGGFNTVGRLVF
In short: as §1

USP39 = molecular target: T3, USP39 (UniProt Q53GS9)
T3 sequence (whole entry): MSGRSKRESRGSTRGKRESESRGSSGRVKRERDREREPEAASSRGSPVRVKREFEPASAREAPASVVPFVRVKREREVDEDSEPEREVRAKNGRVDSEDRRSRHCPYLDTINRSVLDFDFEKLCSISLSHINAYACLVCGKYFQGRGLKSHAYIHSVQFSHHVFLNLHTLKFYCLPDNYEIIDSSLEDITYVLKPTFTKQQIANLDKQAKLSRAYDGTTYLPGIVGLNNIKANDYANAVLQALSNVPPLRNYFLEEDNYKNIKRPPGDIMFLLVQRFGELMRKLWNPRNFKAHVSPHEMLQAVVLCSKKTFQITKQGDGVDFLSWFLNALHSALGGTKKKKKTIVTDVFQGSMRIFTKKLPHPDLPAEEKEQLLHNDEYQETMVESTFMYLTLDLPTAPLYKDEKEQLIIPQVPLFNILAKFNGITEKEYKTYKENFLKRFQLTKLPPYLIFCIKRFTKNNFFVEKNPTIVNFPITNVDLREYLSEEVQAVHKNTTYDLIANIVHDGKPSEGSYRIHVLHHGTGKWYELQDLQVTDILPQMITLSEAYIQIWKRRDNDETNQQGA
In short: as §1

USP4 = molecular target: T4, USP4 (UniProt Q13107)
T4 sequence (whole entry): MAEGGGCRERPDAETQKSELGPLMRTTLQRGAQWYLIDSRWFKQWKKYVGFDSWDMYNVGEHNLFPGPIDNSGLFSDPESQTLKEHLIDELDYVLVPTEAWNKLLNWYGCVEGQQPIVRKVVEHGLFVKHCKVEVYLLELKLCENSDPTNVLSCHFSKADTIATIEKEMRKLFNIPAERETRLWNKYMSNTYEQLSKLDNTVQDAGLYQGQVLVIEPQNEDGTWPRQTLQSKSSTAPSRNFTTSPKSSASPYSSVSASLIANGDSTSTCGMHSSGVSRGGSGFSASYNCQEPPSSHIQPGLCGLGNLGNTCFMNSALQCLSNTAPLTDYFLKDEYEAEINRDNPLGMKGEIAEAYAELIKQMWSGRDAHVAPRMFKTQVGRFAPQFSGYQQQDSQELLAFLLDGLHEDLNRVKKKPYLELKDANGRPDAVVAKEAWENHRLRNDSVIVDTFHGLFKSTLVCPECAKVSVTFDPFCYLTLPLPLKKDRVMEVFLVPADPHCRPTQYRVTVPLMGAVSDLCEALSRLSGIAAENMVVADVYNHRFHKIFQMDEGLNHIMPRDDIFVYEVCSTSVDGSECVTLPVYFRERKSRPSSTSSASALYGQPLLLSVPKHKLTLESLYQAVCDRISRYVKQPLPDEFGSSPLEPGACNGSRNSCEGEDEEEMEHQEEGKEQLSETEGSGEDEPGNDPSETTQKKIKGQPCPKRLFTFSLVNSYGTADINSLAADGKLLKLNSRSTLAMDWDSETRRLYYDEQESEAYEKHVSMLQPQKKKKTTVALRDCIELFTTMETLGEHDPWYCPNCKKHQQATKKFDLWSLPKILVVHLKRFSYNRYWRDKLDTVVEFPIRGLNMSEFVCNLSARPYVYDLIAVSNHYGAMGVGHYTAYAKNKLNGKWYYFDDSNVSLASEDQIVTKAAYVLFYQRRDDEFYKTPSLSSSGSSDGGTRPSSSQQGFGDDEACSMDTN
In short: as §1

Measured: log2 ratio of Biotin-Ahx-Ub-VS probe labelling

O=C(CCl)Nc1cccc2ncccc12
inactive: USP34 -0.104 | USP36 0.45 | USP38 0.13 | USP39 0.472 | USP4 0.0333
